The remaining activity is the signal under treatment as a percentage of the control signal. As usually defined, the inhibition is the drop in the measured response relative to a control, in per cent. Usually viability stands for a read-out of living cells in per cent, often relative to untreated cells.

Results on 14 compounds are retold here after PubChem BioAssay.

Test [1] relates to Aerobactin synthetase IucA (Klebsiella pneumoniae). In words: inhibition of K. pneumoniae IucA enzyme – biochemical, Tocris library, absorbance (AID 1345561).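 Note: 100% = enzyme without compound and 0% = no enzyme.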 As to conditions: purified IucA enzyme assay, absorbance (OD) read-out; stronger effect = lower value;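 tested at 8 µM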.
Test [2] can be described thus: viability loss with induced miR-34 in A549 – imaging, A549 dox-inducible miR-34, nuclei and caspase counts, primary screen (AID 1347080;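 active = compounds whose cell count with miR-34 switched on is under 0.7 times the count with it off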). Particulars: A549 miR-34 inducible, Hoechst nuclei count, 48 h.
A short description of test [3]: galactose survival enhancers in mitochondrial complex I cybrids – cell-based, galactose medium, ATP luminescence, primary screen (AID 1645843;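 active = z-score of at least 1.8 in each of two replicates, scored against plate mean and spread of sample wells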;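 note: positive z means more ATP and so rescue of galactose-driven cybrid death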). Particulars: complex I mutant cybrid cells, 72 h, stronger effect = higher value.
Test [4] in a line: growth inhibition, single agent or in combination, cell-based, chromothripsis tumors, cisplatin or BGB combos (AID 1671449; in the data active = inhibition above about 80%;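 note: cells exposed for 96 hours; 0% = vehicle DMSO and 100% = killing by high DMSO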). Particulars: LFS_MB_P medulloblastoma cells.
A short description of test [5]: growth inhibition, single agent and combos, cell-based, chromothripsis tumors, cisplatin or BGB combos (AID 1671450; in the data active = inhibition above about 80%;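 note: cells exposed to compound for four days; 0% = vehicle DMSO and 100% = cell killing by high DMSO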). As to conditions: HDN33 neuroblastoma cells, stronger effect = higher value.
Test [6] is described as follows: growth inhibition, single agents and combos, ICB984, cell-based, cisplatin or BGB combos, synergistic combos for chromothripsis tumors (AID 1671451).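 Note: cells exposed for 96 hours before readout; 0% = vehicle DMSO and 100% = killing by high DMSO.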 Particulars: ICB984 medulloblastoma cells, drug combinations, stronger effect = higher value.
A short description of test [7]: growth inhibition, single agents and combos, HTB85, cell-based, BGB or cisplatin IC20 combos, synergistic combos for chromothripsis tumors (AID 1671453; in the data active = inhibition above about 80%;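 note: cells exposed for 96 hours before readout; 0% = vehicle DMSO and 100% = high DMSO killing control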). Particulars: HTB85 osteosarcoma cells, drug combinations, stronger effect = higher value.
Test [8] in a line: P. berghei load reduction in hepatocytes – cell-based, HepG2, luciferase luminescence, HepG2 viability, primary screen (AID 624349; in the data active = parasite load remaining mostly below about 12%, no sharp cut-off; inactive = mostly above about 10%;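 note: 100% = mean of DMSO negative control wells on the same plate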). Particulars: P. berghei liver stage in HepG2, luciferase luminescence, concentration not given here; parasite load remaining: stronger effect = lower value; viability: measured here: HepG2 viability without parasites.
The mark [9] stands for this setting: stronger effect = lower value, cell number ratio, induced over uninduced.
Setting [10] is: measured here: relative caspase fold change +Dox/-Dox.
The mark [11] stands for this setting: measured here: total cells with miR-34 induction, stronger effect = lower value.
Setting [12] is: measured here: total cells without miR-34 induction.
[13] abbreviates: at 0.5 µM, stronger effect = higher value.
The mark [14] stands for this setting: measured here: combination with BGB IC20, at 0.005 µM.
Where [15] appears, read: measured here: combination with BGB IC40, at 0.005 µM.
Where [16] appears, read: measured here: combination with BGB IC40, at 0.05 µM.
Where [17] appears, read: measured here: combination with cisplatin, at 0.5 µM, stronger effect = higher value.
The mark [18] stands for this setting: measured here: combination with cisplatin, at 5 µM, stronger effect = higher value.
Where [19] appears, read: measured here: with BGB IC20 combination, at 0.5 µM.
Setting [20] is: measured here: with cisplatin IC20 combination, at 0.5 µM.
[21] abbreviates: measured here: 5 uM single agent, at 5 µM.
Setting [22] is: measured here: with BGB IC20, at 0.5 µM.
The mark [23] stands for this setting: measured here: with BGB IC20, at 5 µM.
The mark [24] stands for this setting: measured here: with cisplatin IC20, at 0.5 µM.
[25] abbreviates: measured here: with cisplatin IC20, at 5 µM.

Each structure is given as a SMILES string. Where “and” joins values, the source holds several entries; their conditions need not be identical. Identical values can stand only once. Calls of active or inactive are those of the source. Unless noted, the rule behind the calls is not given here.

For `O=c1[nH]cnc2ccccc12`, the remaining activity in test [1] was 102% (inactive). The fold change in test [2] (setting [9]) was 0.942 (inactive); in test [2] (setting [10]), 1.88. In addition, the cell count was determined as 8900 in test [2] (setting [11]) and 9450 in test [2] (setting [12]). Besides, the z-score in test [3] was -0.085 (inactive). For the same compound, the inhibition was -17.1% (inactive) in test [4] (setting [13]); -35.2% in test [4] (setting [14]); -30.5% in test [4] (setting [15]); -20.2% in test [4] (setting [16]); -41% in test [4] (setting [17]); -52.6% in test [4] (setting [18]). The inhibition in test [5] (BGB combo, at 5 µM) is -24.4%; in test [5] (at 0.5 µM) it was -4.24% (inactive); in test [5] (cisplatin combo, at 5 µM) it was 7.34%; in test [5] (setting [19]) it was 2.06%; in test [5] (setting [20]), -23.5%; in test [5] (single agent, at 5 µM), 3.32%. Besides, the inhibition in test [6] (BGB IC20 combo, at 0.005 µM) was -9.29%; in test [6] (BGB IC40 combo, at 0.005 µM) it was -31.8%; in test [6] (BGB IC40 combo, at 0.05 µM), -19.2%; in test [6] (at 0.5 µM), -16.4% (inactive); in test [6] (cisplatin combo, at 0.05 µM), -23.5%; in test [6] (cisplatin combo, at 0.5 µM) it was -12.5%. Besides, the inhibition is -22.5% in test [6] (cisplatin combo, at 5 µM); -4.22% in test [6] (setting [21]); -3.81% (inactive) in test [7] (at 0.5 µM); -2.72% in test [7] (setting [22]); 7.21% in test [7] (setting [23]); 2.1% in test [7] (setting [24]). In addition, the inhibition in test [7] (setting [25]) is -54.4%; in test [7] (single agent, at 5 µM), -7.3%.

`O=c1cc(N2CCOCC2)oc2c1ccc1ccccc12`: the parasite load remaining in test [8] was 36.5% (inactive). Moreover, the viability in test [8] worked out at 108%. In test [1], the remaining activity was 119% (inactive). The fold change in test [2] (setting [9]) was 1.08 (inactive); in test [2] (setting [10]) it was 1.44. Moreover, the cell count is 6910 in test [2] (setting [11]) and 6380 in test [2] (setting [12]). In test [3], the z-score was 1.36 (inactive). The inhibition in test [4] (setting [13]) was -16% (inactive); in test [4] (setting [14]), -21.9%; in test [4] (setting [15]), 39.3%; in test [4] (setting [16]), -14.5%; in test [4] (setting [17]) it was -18.2%; in test [4] (setting [18]) it was 6.61%. Further, the inhibition is -27.9% in test [5] (BGB combo, at 5 µM); 5.72% (inactive) in test [5] (at 0.5 µM); -6.14% in test [5] (cisplatin combo, at 5 µM); -2.44% in test [5] (setting [19]); 15.8% in test [5] (setting [20]); 4.04% in test [5] (single agent, at 5 µM). Further, the inhibition in test [6] (BGB IC20 combo, at 0.005 µM) is 3.18%; in test [6] (BGB IC40 combo, at 0.005 µM), -0.874%; in test [6] (BGB IC40 combo, at 0.05 µM), -4.91%; in test [6] (at 0.5 µM) it was -11.2% (inactive); in test [6] (cisplatin combo, at 0.05 µM) it was -10.2%; in test [6] (cisplatin combo, at 0.5 µM), -14.9%. Also, the inhibition was -15.9% in test [6] (cisplatin combo, at 5 µM); 0.403% in test [6] (setting [21]); -0.76% (inactive) in test [7] (at 0.5 µM); 5.35% in test [7] (setting [22]); 11.2% in test [7] (setting [23]); -3.29% in test [7] (setting [24]). Further, the inhibition in test [7] (setting [25]) worked out at 1.5%; in test [7] (single agent, at 5 µM), 5%.

In the case of `CC(C)C1C2CCC(C2)C1N` (configuration not stated), the remaining activity in test [1] was 119% (inactive). Besides, the fold change is 0.973 (inactive) in test [2] (setting [9]) and 0.597 in test [2] (setting [10]). The cell count was 9360 in test [2] (setting [11]) and 9620 in test [2] (setting [12]). Besides, the z-score in test [3] is -0.42 (inactive).

As for `NS(=O)(=O)c1cccc2c1c([N+](=O)[O-])cc1nc(O)c(O)nc12`, the remaining activity in test [1] is 120% (inactive). For the same compound, the fold change is 1.03 (inactive) and 0.923 (inactive) in test [2] (setting [9]); 1.03 and 0.947 in test [2] (setting [10]). Also, the cell count in test [2] (setting [11]) was 11000 and 9080; in test [2] (setting [12]), 10700 and 9830. In addition, the z-score in test [3] is 0.68 (inactive) and 0.65 (inactive).

On to `Cc1c[nH]c(=O)n(CCCN2CCN(c3ccccc3OCC(F)(F)F)CC2)c1=O`, for which the remaining activity in test [1] was 126% (inactive). Besides, the values for the fold change in test [2] (setting [9]) and in test [2] (setting [10]) were 0.952 (inactive) and 0.729, respectively. For the same compound, the figures for the cell count in test [2] (setting [11]) and in test [2] (setting [12]) were 10000 and 10500, respectively. Moreover, in test [3], the z-score was -0.38 (inactive).

Regarding `COc1cc2ncnc(Nc3ccc(Oc4ccccc4)cc3)c2cc1OC`, the parasite load remaining in test [8] is 30.7% (inactive). Further, in test [8], the viability turned out to be 67.6%. Also, the remaining activity in test [1] is 104% (inactive). Also, the figures for the fold change in test [2] (setting [9]) and in test [2] (setting [10]) were 0.963 (inactive) and 1.11, respectively. The values for the cell count in test [2] (setting [11]) and in test [2] (setting [12]) were 8700 and 9040, respectively. The z-score in test [3] was 0.48 (inactive).

Consider `N#C/C(=C\c1ccc(O)c(O)c1)C(=O)NCCCCc1ccccc1`, for which the remaining activity in test [1] was 95.7% (inactive). In addition, the fold change in test [2] (setting [9]) is 0.982 (inactive); in test [2] (setting [10]), 1.09. In addition, the cell count in test [2] (setting [11]) was 7480; in test [2] (setting [12]), 7610. Moreover, the z-score in test [3] is -0.725 (inactive).

`FC(F)(F)c1cc(CO[C@H]2CCCN[C@H]2c2ccccc2)cc(C(F)(F)F)c1`: in test [1], the remaining activity was 112% (inactive). Besides, the fold change is 1.01 (inactive) in test [2] (setting [9]) and 0.987 in test [2] (setting [10]). Moreover, the cell count in test [2] (setting [11]) amounted to 2150; in test [2] (setting [12]), 2140. In addition, the z-score in test [3] is -0.8 (inactive).

With `Cc1nc2sccn2c(=O)c1CCN1CCC(=C(c2ccccc2)c2ccc(F)cc2)CC1`, the remaining activity in test [1] is 120% (inactive). The figures for the fold change in test [2] (setting [9]) and in test [2] (setting [10]) were 0.974 (inactive) and 1.11, respectively. Also, the cell count in test [2] (setting [11]) was determined as 7180; in test [2] (setting [12]), 7370. In addition, in test [3], the z-score is -0.655 (inactive).

Take `N[C@H](C(=O)O)c1ccc(C(=O)O)c(O)c1`: the remaining activity in test [1] is 95.5% (inactive). In addition, the fold change was 0.931 (inactive) in test [2] (setting [9]) and 0.823 in test [2] (setting [10]). In addition, the cell count came to 8860 in test [2] (setting [11]) and 9520 in test [2] (setting [12]). Besides, the z-score in test [3] was -0.145 (inactive).

Take `CCc1cc(C2NNC(C)C2c2ccc3c(c2)OCCO3)c(O)cc1O` (configuration not stated): the remaining activity in test [1] is 92.2% (inactive). For the same compound, the fold change in test [2] (setting [9]) was 1.01 (inactive); in test [2] (setting [10]), 1.27. In addition, the cell count came out at 4520 in test [2] (setting [11]) and 4490 in test [2] (setting [12]). Moreover, the z-score in test [3] was 0.625 (inactive).

For the compound `C=CC(=O)c1ccc2ccccc2c1`, the remaining activity in test [1] is 118% (inactive). Moreover, the fold change in test [2] (setting [9]) is 0.911 (inactive); in test [2] (setting [10]), 1.23. Further, the cell count in test [2] (setting [11]) stood at 8570; in test [2] (setting [12]) it was 9410. For the same compound, the z-score in test [3] is -0.58 (inactive).

As to `CCCCN1CCC(CCC(=O)c2cc(Cl)c(N)cc2OC)CC1`, the remaining activity in test [1] is 95.7% (inactive). The results for the fold change in test [2] (setting [9]) and in test [2] (setting [10]) were 0.973 (inactive) and 1.12, respectively. Further, the cell count in test [2] (setting [11]) was 8560; in test [2] (setting [12]), 8800. The z-score in test [3] was -0.48 (inactive).

On to `Nc1ccc(-c2cccc3c(=O)cc(N4CCOCC4)oc23)cc1`, for which the parasite load remaining in test [8] is 43.6% (inactive). For the same compound, in test [8], the viability turned out to be 83.4%. For the same compound, the remaining activity in test [1] is 104% (inactive). The fold change was 0.901 (inactive) in test [2] (setting [9]) and 1.45 in test [2] (setting [10]). Also, the cell count was determined as 3870 in test [2] (setting [11]) and 4300 in test [2] (setting [12]). The z-score in test [3] is 4.44 (active).
